# From PubChem BioAssay
# FadD28 binding = inhibitors of FadD28 bisubstrate probe binding, primary screen, biochemical, fluorescence polarization, single point; Mycobacterium tuberculosis FadD28 fatty-acid-AMP ligase; inhibition, % at 12.5 µM; hit rate 0.22% among 360,000; in the data active = inhibition above about 8.5%, passing the limit was not always enough
# Mtb hypoxia rep = PubChem AID 1159583; M. tuberculosis hypoxia-regulated fluorescent reporter, fluorescence; fluorescence inhibition, % (concentration not given with the values); hit rate 0.1% among 300,000; in the data active = fluorescence inhibition mostly above about 23%, no sharp cut-off; inactive = mostly below about 17%
# PrP 5UTR inh = inhibition of PrP 5' UTR reporter expression; cell-based PrP 5' UTR mRNA reporter, plate reader; inhibition, % (concentration not given with the values); hit rate 0.35% among 340,000; in the data active = inhibition above about 52%; also: 0 = median of the neutral control wells
# PriA SSB inh = inhibitors of Klebsiella pneumoniae PriA binding to SSB C-terminal tail, primary screen, biochemical, AlphaScreen; PriA–SSB C-terminal tail interaction (Klebsiella pneumoniae); AlphaScreen SSBct-PriA binding, biotinylated peptide; inhibition, % at 33 µM; hit rate 0.6% among 430,000; AID 1272365, 2023; in the data active = inhibition mostly above about 37%, no sharp cut-off; inactive = mostly below about 20%;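 also: plate controls were negative control peptide for no effect and reference peptide for full effect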
# Mtb BioA inh = M. tuberculosis BioA enzyme inhibitors, primary screen, biochemical, plate reader, single point, HTS; 7,8-diaminopelargonic acid synthase BioA (Mycobacterium tuberculosis); purified M. tuberculosis BioA enzyme; inhibition, % at 9.99 µM; hit rate 0.096% among 360,000; AID 602481, 2012; in the data active = inhibition above about 40%
# TcdB GH inh = TcdB glycohydrolase inhibitors, primary screen, biochemical, single point, plate reader; AID 652162, 2013; inhibition, % at 9.99 µM; hit rate 0.24% among 350,000; TcdB glycohydrolase enzymatic assay; Toxin B (Clostridioides difficile), P18177; in the data active = inhibition above about 10%
# Active calls of the source: *; / = no result shown; ! = repeats disagree. Most compounds without a hit are left out; they make up all but 1% or so of the library.
SMILES,FadD28 binding,Mtb hypoxia rep,PrP 5UTR inh,PriA SSB inh,Mtb BioA inh,TcdB GH inh
Cc1csc(C(=O)NCC2CCN(c3cnccn3)CC2)c1,/,/,/,4,/,/
COc1ccccc1-c1nc(C#N)c(N2CCc3ccccc3C2)o1,-2,4,-2,56*,-1,2
Nc1ccnc(-c2ccccn2)n1,/,/,/,151*,/,/
CCn1c(SCC(=O)Nc2nc3ccccc3s2)nnc1-c1cccn(C)c1=O,/,/,/,-12,/,/
O=C(O)c1ccccc1NS(=O)(=O)c1ccc(N/N=C/c2ccc(O)c(O)c2)c([N+](=O)[O-])c1,53*,/,-4,/,6,-14
Cc1ccccc1NS(=O)(=O)c1ccc(C(=O)N2CCCCCCC2)cc1,0,2,-35,-3,3,0
CN(Cc1ccccc1)C(=O)COC(=O)c1ccccc1SCC(=O)N1CCCC1,-3,7,-20,2,0,3
c1ccc(C2Nc3ccccc3-c3nc4ccccc4n32)nc1 (stereo unspecified),-3,/,-10,61*,1,/
NC(CO)c1cn([C@@H](CCC(=O)O)C(=O)N2CCNCC2)nn1 (stereo partly specified),0,/,-11,-6,-1,1
Cc1cc(N)ccc1Br,/,/,/,-2,/,/
CC(=O)Nc1cnc(-c2ccccc2O)cn1,-3,/,/,/,-2,12*
COc1ccc2nc(NC(=O)C3COc4ccccc4O3)sc2c1 (stereo unspecified),-5,4,-94,-11,1,0
COc1ccc(C(=O)NCCc2c[nH]c3ccccc23)cc1S(=O)(=O)N1CCOCC1,8.4*,/,-17,2,-1,/
Nc1ccc(N=Nc2ccccc2O)c(N)c1,1,14,/,68*,0,0
CCCN1C[C@H](C)[C@H](OC)CN(C)C(=O)c2ccc(NC(=O)c3cnccn3)cc2OC[C@@H]1C,/,/,/,/,-2,0
O=C(O)COc1ccccc1C=NNc1ccc([N+](=O)[O-])cc1S(=O)(=O)Nc1ccc(Cl)cc1,16*,13,-13,-10,8,0
COCCN1CCCc2ccc(NS(=O)(=O)c3ccc4c(c3)CCCC4)cc21,/,/,/,45*,/,/
COc1cc(/C=N/NC(=O)c2c(C)nc3ccc(Cl)cn23)cc(OC)c1OC,-1,/,-7,/,-2,13*
O=C(NN1C(=O)c2ccccc2C1=O)C1CCCCC1,1,/,-15,2,-5,/
O=c1oc2ccccc2cc1NCc1ccccc1O,0,/,-63,-8,1,0
O=[N+]([O-])c1nn(-c2ccc3c(c2)OCCO3)n(O)c1=NC1CCCCC1,0,9,-40,13,-1,/
COc1cccc2oc3cc(C#CC4(O)CCCCC4)ccc3c(=O)c12,-10,20,-23,3,-1,0
C[C@H]1CN([C@@H](C)CO)C(=O)Cc2cc(NC(=O)Cn3cnnn3)ccc2O[C@@H]1CN(C)Cc1ccc(C(F)(F)F)cc1,/,/,/,/,7,0
O=c1c2ccccc2nc(N2CCN(c3ccccc3)CC2)n1Cc1ccccc1,0,1,-2,-8,0,2
O=C(c1ccc2c(c1)OCCO2)N(CCCn1ccnc1)c1nc2ccc(F)cc2s1,/,/,/,37*,/,/
SMILES,FadD28 binding,Mtb hypoxia rep,PrP 5UTR inh,PriA SSB inh,Mtb BioA inh,TcdB GH inh
O=C(O)c1cccn2ccnc12,/,/,/,48*,/,/
O=C(Nc1ccccc1)N1CCN(CCc2ccccc2)CC1,-1,17,-5,12,3,0
COc1ccc(CN2CCC(C(=O)Nc3ccc(Oc4cccnc4)cc3)CC2)cc1,16*,14,-17,-8,0,6
CN(C)CCOc1nc(-c2ccccc2)nc2c1oc1ccccc12,-3,41*,-51,-8,0,/
CCOC(=O)c1ccc2ncc(-c3ccccc3)nc2c1,-1,6,-103,-1,/,25*
COc1ccc(-c2sc(Nc3ccccc3)n[n+]2-c2ccc(F)cc2)c(C)c1C,-7,1,5,42*,0,1
C/C(=N/NS(=O)(=O)c1cccc([N+](=O)[O-])c1)c1c[nH]c2ccccc12,-2,/,-153,/,1,-1
COc1ccc(C(=O)c2ccsc2N)cc1,8.6*,12,-9,2,/,1
C[C@H](CO)N1C[C@H](C)[C@@H](CN(C)C(=O)c2ccccc2)OCc2cn(nn2)CCCC1=O,-1,/,/,/,-2,-9
O=C(NC(=S)Nc1ccccc1N1CCCC1)c1ccccc1[N+](=O)[O-],0,6,-3,57*,/,/
